Measurements: PubChem BioAssay
Calls of active or inactive are those of the source.

Experiments:
[1] = adipocyte viability effects, profiling panel, cell-based, 3T3-L1 adipocytes, calcein-AM fluorescence, 48 h, basal (AID 1163); settings: 3T3-L1 adipocytes viability, higher = more signal
[2] = HepG2 cell viability effects, profiling panel, calcein-AM fluorescence, 48 h, basal (AID 1164); settings: higher = more signal
[3] = MM1S cell viability effects, profiling panel, calcein-AM fluorescence, 48 h, basal (AID 1165); settings: higher = more signal;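 note: viability of MM1S multiple myeloma cells under basal unstimulated conditions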
[4] = basal RPMI8226 viability, no added stimulus, profiling panel, cell-based, calcein-AM fluorescence, 48 h, PK04 Diversity Set (AID 1166); settings: RPMI8226 myeloma viability, higher = more signal;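 note: cells grown under basal conditions without added stimulus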
[5] = basal HepG2 mitochondrial membrane potential changes, profiling panel, cell-based, JC-1 fluorescence, 24 h, 100 nL compound (AID 1167); settings: higher = more signal
[6] = basal 3T3-L1 adipocyte mitochondrial potential changes, profiling panel, cell-based, JC-1 fluorescence, 3T3-L1 adipocytes, 24 h, 100 nL compound (AID 1168); settings: JC-1 mitochondrial fluorescence, higher = more signal, called active from +8 up or from −8 down
[7] = basal RPMI8226 mitochondrial membrane potential changes, profiling panel, cell-based, JC-1 fluorescence, 24 h, 100 nL compound (AID 1169); settings: RPMI8226 myeloma, JC-1 mitochondrial potential fluorescence, higher = more signal
[8] = basal MM1S mitochondrial membrane potential changes, profiling panel, cell-based, JC-1 fluorescence, 24 h, 100 nL compound (AID 1170); settings: higher = more signal
[9] = A549 lung cancer cell viability effects, profiling panel, resazurin fluorescence, 24 h, PK04 Diversity Set (AID 1171); settings: higher = more signal, called active from +8 up or from −8 down
[10] = HepG2 liver cancer cell viability effects, profiling panel, resazurin fluorescence, 24 h, PK04 Diversity Set (AID 1172); settings: higher = more signal
[11] = basal S. cerevisiae growth modulation, no modifier, primary screen, OD600, strain BY4716, 24 h, basal condition (AID 1173); settings: OD600, 24 h, higher = more signal, called active from +8 up or from −8 down
[12] = MM1S myeloma cell viability, profiling panel, resazurin fluorescence, basal, 24 h, PK04 Diversity Set (AID 1174); settings: higher = more signal, called active from +8 up or from −8 down;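 note: MM1S multiple myeloma cell line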
[13] = molecular target: Dihydroorotate dehydrogenase (quinone), mitochondrial (Plasmodium falciparum (isolate 3D7)) (UniProt Q08210); experiment: PfDHODH enzyme inhibitors, primary screen, biochemical, C-terminal His tag, absorbance 600 nm (AID 1175); settings: DCIP absorbance 600 nm, higher = more signal, called active from +8 up or from −8 down;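 note: recombinant parasite enzyme with a five histidine tag at its C terminus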
[14] = S. cerevisiae RM11-1a growth modifiers, primary screen, strain RM11-1a, OD600, basal, 24 h (AID 1177); settings: OD600, 24 h, higher = more signal, called active from +8 up or from −8 down;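 note: cultures grown under basal conditions with no added stressor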
[15] = E. coli acrAB mutant growth effects, primary screen, E. coli filamentation inducers, strain DRC39, OD650, 24 h (AID 1178); settings: higher = more signal, called active from +8 up or from −8 down;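 note: growth measured as culture turbidity by optical density at 650 nm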
[16] = E. coli acrAB mutant growth effects, primary screen, E. coli filamentation inducers, strain DRC39, OD650, 48 h (AID 1179);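 note: screen aims at cell division blockers that make cells filament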; settings: E. coli DRC39 delta-acrAB growth, higher = more signal, called active from +8 up or from −8 down
[17] = RPMI8226 myeloma cell viability, profiling panel, resazurin fluorescence, basal, 24 h, PK04 Diversity Set (AID 1180); settings: higher = more signal;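 note: RPMI8826 multiple myeloma cell line at 5000 cells per well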
[18] = molecular target: E3 ubiquitin-protein ligase XIAP (Homo sapiens) (UniProt P98170); experiment: XIAP binders, primary screen, biophysical, small-molecule microarray, fluorescence 635 nm (AID 1181); settings: small-molecule microarray binding, higher = more signal;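 note: score merges 667 nm emission and signal to noise over triplicate slides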
[19] = test system: XIP peptide (Xip251-270) binding; experiment: small-molecule binders of XIP peptide, primary screen, biochemical, small-molecule microarray, fluorescence 635/667 nm, 0.1 µg/mL protein (AID 1182); settings: fluorescent protein binding, 635 nm, higher = more signal, called active from +8 up or from −8 down
[20] = test system: XIP peptide (Xip251-270); experiment: small-molecule binders of XIP peptide, primary screen, biochemical, small-molecule microarray, fluorescence 635/667 nm, 0.5 µg/mL protein (AID 1183); settings: small-molecule microarray binding, fluorescence 635 nm; higher = more signal

Chain of E3 ubiquitin-protein ligase XIAP (Homo sapiens) (P98170 whole entry, looked up): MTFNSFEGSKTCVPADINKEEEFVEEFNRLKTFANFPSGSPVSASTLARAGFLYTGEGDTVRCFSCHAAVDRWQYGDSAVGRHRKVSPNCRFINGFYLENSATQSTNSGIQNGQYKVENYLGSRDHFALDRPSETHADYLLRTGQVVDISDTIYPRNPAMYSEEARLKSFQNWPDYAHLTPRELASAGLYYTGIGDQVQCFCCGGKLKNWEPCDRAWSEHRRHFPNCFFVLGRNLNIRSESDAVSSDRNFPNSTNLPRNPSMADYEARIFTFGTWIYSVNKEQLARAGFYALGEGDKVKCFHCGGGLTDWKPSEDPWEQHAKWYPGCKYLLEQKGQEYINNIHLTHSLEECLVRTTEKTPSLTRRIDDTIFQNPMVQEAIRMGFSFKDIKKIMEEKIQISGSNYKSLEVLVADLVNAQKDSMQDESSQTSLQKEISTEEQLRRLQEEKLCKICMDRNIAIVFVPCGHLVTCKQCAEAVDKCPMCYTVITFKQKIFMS
Chain of Dihydroorotate dehydrogenase (quinone), mitochondrial (Plasmodium falciparum (isolate 3D7)) (Q08210 whole entry, looked up): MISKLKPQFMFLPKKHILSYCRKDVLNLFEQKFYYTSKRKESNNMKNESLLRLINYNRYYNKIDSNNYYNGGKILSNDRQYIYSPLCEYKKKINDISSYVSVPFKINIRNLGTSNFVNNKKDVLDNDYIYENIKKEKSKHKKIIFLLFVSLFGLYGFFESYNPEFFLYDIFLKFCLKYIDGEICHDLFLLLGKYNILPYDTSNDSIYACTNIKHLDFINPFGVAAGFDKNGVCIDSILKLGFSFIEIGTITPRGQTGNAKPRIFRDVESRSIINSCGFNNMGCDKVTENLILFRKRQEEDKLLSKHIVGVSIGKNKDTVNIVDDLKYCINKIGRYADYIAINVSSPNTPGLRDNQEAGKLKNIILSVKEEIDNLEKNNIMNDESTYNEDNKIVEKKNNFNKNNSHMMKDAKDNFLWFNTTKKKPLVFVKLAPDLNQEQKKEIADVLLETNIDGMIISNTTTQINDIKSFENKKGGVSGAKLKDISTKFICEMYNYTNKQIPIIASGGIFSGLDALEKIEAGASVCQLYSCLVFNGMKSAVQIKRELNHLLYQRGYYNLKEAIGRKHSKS

Structure (SMILES)	z-score [1]	z-score [2]	z-score [3]	z-score [4]	z-score [5]	z-score [6]	z-score [7]	z-score [8]	z-score [9]	z-score [10]	z-score [11]	z-score [12]	composite z-score [13]	z-score [14]	z-score [15]	z-score [16]	z-score [17]	composite z-score [18]	composite z-score [19]	composite z-score [20]
CO[C@H]1O[C@H](CO)[C@@H](OC(=O)Nc2ccccc2)[C@H](OC(=O)Nc2ccccc2-c2ccccc2)[C@H]1OC(=O)Nc1ccccc1-c1ccccc1	1.59	-4.94	-3.51	-4.34	-1.05	3.65 (inactive)	-1.17	-1.64	-6.11 (inactive)	-4.93	-2.12 (inactive)	-6.52 (inactive)	-0.551 (inactive)	0.145 (inactive)	0.218 (inactive)	-0.414 (inactive)	-5.34	0.113	1.32 (inactive)	0.896
Cc1ccc(S[C@]2(C(=O)NC3CC3)CC(=O)N(Cc3ccccc3C(F)(F)F)[C@@H]2c2ccc(CO)cc2I)cc1	0.421	-0.4	-2.65	-2.11	1.44	0.525 (inactive)	-0.513	-0.93	0.149 (inactive)	0.436	-8 (inactive)	-1.93 (inactive)	-2.6 (inactive)	-2.07 (inactive)	0.413 (inactive)	0.303 (inactive)	-1.84	-0.29	0.0437 (inactive)	-0.811
CC(C)N1C(=O)c2ccccc2[C@@H](C(=O)NCc2ccccc2)[C@@H]1c1ccc(CO)cc1	1.05	-0.179	-0.601	0.0541	0.617	-0.0455 (inactive)	0.115	-0.251	1.05 (inactive)	0.595	0.25 (inactive)	1.51 (inactive)	0.578 (inactive)	1.49 (inactive)	0.541 (inactive)	0.169 (inactive)	1.01	-0.0095	0.482 (inactive)	-0.988
NCCCCCCNC(=O)[C@@H]1C[C@@H]2C(=O)N[C@@H](Cc3ccccc3)C(=O)N2[C@@H]1c1ccc(O)cc1	1.09	-0.46	0.0892	-0.141	0.666	-0.386 (inactive)	0.0478	0.188	1.19 (inactive)	0.368	-1.77 (inactive)	1.38 (inactive)	0.687 (inactive)	-0.509 (inactive)	0.236 (inactive)	0.476 (inactive)	1.53	-0.305	0.208 (inactive)	0.225
COC(=O)C(CC#Cc1ccc2c(c1)[C@]1(C(=O)N2)[C@H](C(N)=O)[C@H]2C(=O)O[C@H](c3ccccc3)[C@H](c3ccccc3)N2[C@@H]1c1ccc(O)cc1)C(=O)OC	0.915	0.72	0.555	-1.42	-2.22	-0.2 (inactive)	-1.17	1.25	1.16 (inactive)	0.259	-1.26 (inactive)	1.52 (inactive)	-0.0538 (inactive)	0.208 (inactive)	0.105 (inactive)	0.572 (inactive)	1.27	0.0239	1.07 (inactive)	-1.13
CC(C)(C)OC(=O)CC[C@@]1(C(=O)NCc2ccccc2)N=C(c2ccc(OCCCO)cc2)O[C@@H]1c1ccccc1CN=[N+]=[N-]	2.98	-0.399	0.507	-1.04	2.13	0.179 (inactive)	-1.12	0.236	0.392 (inactive)	-0.169	-0.986 (inactive)	0.725 (inactive)	-0.182 (inactive)	-0.496 (inactive)	2.1 (inactive)	0.824 (inactive)	0.394	-0.227	1.42 (inactive)	0.733
COCCCNC(=O)[C@@]1(Cc2ccccc2)N=C(c2ccc(OCCCO)cc2)O[C@H]1c1ccccc1N=[N+]=[N-]	1.95	-0.121	-1.67	-4.02	1.12	2.93 (inactive)	-1.1	-0.433	-1.83 (inactive)	0.357	0.346 (inactive)	-1.13 (inactive)	1.37 (inactive)	2.42 (inactive)	1.22 (inactive)	0.18 (inactive)	-2.12	0.085	0.619 (inactive)	-0.473
COc1ccc(/C=C/C(=O)c2cccc(OCC(=O)OC(C)(C)C)c2)cc1	0.934	0.158	-2.97	-2.67	0.528	0.342 (inactive)	-0.702	0.656	1.26 (inactive)	0.163	-1.39 (inactive)	1.11 (inactive)	0.131 (inactive)	-0.428 (inactive)	0.4 (inactive)	0.0785 (inactive)	1.76	0.0374	0.401 (inactive)	0.247
CCCNC(=O)[C@@]1(Sc2ccc(C)cc2)CC(=O)N(Cc2cc(C(F)(F)F)cc(C(F)(F)F)c2)[C@@H]1c1ccc(CO)cc1I	0.66	1.28	-2.53	-1.3	0.848	1.18 (inactive)	-0.649	-1.24	0.0086 (inactive)	1.05	-5.79 (inactive)	-1.68 (inactive)	-0.684 (inactive)	-5 (inactive)	0.961 (inactive)	1.4 (inactive)	-1.55	-0.0925	0.459 (inactive)	0.816
COCCOC(=O)N1C(=O)[C@@]2(c3cc(C#CC4(O)CCCCCC4)ccc31)[C@H](c1ccc(O)cc1)N1[C@H](c3ccccc3)[C@H](c3ccccc3)OC(=O)[C@H]1[C@@H]2C(N)=O	1.46	0.638	-2.22	-4.23	-1.6	-0.385 (inactive)	-0.735	0.246	0.928 (inactive)	0.228	-1.38 (inactive)	0.951 (inactive)	0.194 (inactive)	-0.95 (inactive)	0.158 (inactive)	0.155 (inactive)	0.778	0.166	1.84 (inactive)	0.821
COc1ccc([Si](C)(C)[C@H]2[C@H](CCO)O[C@@]3(C(=O)N(Cc4ccc(N5C(=O)c6cccc7cccc5c67)cc4)c4ccccc43)[C@@H]2C)cc1	2.06	-2.91	-1.23	-3.75	0.00974	1.68 (inactive)	-1.07	-1.6	-2.51 (inactive)	-1.26	-0.433 (inactive)	-2.4 (inactive)	-0.344 (inactive)	2.48 (inactive)	2.3 (inactive)	1.4 (inactive)	-4.55	0.0223	0.529 (inactive)	0.623
CC(=O)OC(C/C=C\B1OC(C)(C)C(C)(C)O1)c1ccccc1 (stereo not given)	0.554	0.467	0.345	0.0422	2.03	2.31 (inactive)	-0.457	0.962	0.273 (inactive)	0.518	-2.1 (inactive)	1.14 (inactive)	0.339 (inactive)	-4.44 (inactive)	1.5 (inactive)	0.57 (inactive)	0.157	-0.0256	-0.65 (inactive)	-0.842
CCCCCN1CC=CC23O[C@@H]4/C=C\CCC(C)OC(=O)C4[C@H]2C(=O)N(CCO)[C@@H]3C1=O (stereo not given in full)	2.4	0.277	2.91	-0.245	0.419	1.74 (inactive)	0.791	1.17	0.095 (inactive)	0.355	-0.734 (inactive)	1.32 (inactive)	0.0255 (inactive)	0.121 (inactive)	1.34 (inactive)	1.11 (inactive)	1.22	0.272	0.642 (inactive)	-0.927
CC(C)(C)OC(=O)CC[C@]1(C(=O)NCc2ccccc2)N=C(c2ccc(OCCCO)cc2)O[C@H]1c1ccccc1N=[N+]=[N-]	2.99	-0.957	-0.369	-1.52	2.24	2.6 (inactive)	-0.578	-0.669	-0.413 (inactive)	0.384	0 (inactive)	-0.439 (inactive)	1.18 (inactive)	0.892 (inactive)	3.14 (inactive)	1.08 (inactive)	-0.2	-0.0095	0.735 (inactive)	0.725
CC(C)C[C@@H]1NC(=O)[C@@]23C(=O)N[C@@H](Cc4ccccc4)C2[C@H](C)[C@@]2(C)O[C@H]2C3/C=C/C/C=C\CNC(=O)[C@H](Cc2ccccc2)NC1=O (stereo not given in full)	1.14	0.331	0.0263	-0.928	1.42	0.868 (inactive)	-0.0886	0.851	0.703 (inactive)	0.182	-2.28 (inactive)	-0.295 (inactive)	0.113 (inactive)	-0.748 (inactive)	2.7 (inactive)	1.22 (inactive)	0.468	0.52	0.0183 (inactive)	0.789
CCOC(=O)C[C@H]1[C@H](OC(=O)c2cc3ccccc3oc2=O)[C@@H](NC(=O)c2ccccc2)c2cc(OCCCO)ccc2N1C(=O)Cc1ccc(OC)cc1	2.5	-0.382	0.497	-1.86	1.66	0.965 (inactive)	-0.295	1.13	-0.53 (inactive)	-0.259	-1.99 (inactive)	0.757 (inactive)	-2.68 (inactive)	-0.859 (inactive)	3.23 (inactive)	1.78 (inactive)	0.625	-0.139	0.282 (inactive)	0.273
